The results in this text go back to paper PMC7862700, “An all-to-all approach to the identification of sequence-specific readers for epigenetic DNA modifications on cytosine”.

Experiment in all cases: DAPPL (digital affinity profiling via proximity ligation, sequencing); 10 mM Tris-HCl pH 7.5, 50 mM NaCl, 1 mM DTT, 4% glycerol, room temperature, 30 min; GST-TFs on glutathione beads, 16-mer random dsDNA library, 0.1% formaldehyde crosslink after washing; high values mean tight binding
Holding throughout (settings): protein: recombinant; tags: N-terminal GST; dsDNA, one strand shown

For one experiment, the target named is T1, FLI1 (Homo sapiens, UniProt Q01543 1-452).
T1 sequence: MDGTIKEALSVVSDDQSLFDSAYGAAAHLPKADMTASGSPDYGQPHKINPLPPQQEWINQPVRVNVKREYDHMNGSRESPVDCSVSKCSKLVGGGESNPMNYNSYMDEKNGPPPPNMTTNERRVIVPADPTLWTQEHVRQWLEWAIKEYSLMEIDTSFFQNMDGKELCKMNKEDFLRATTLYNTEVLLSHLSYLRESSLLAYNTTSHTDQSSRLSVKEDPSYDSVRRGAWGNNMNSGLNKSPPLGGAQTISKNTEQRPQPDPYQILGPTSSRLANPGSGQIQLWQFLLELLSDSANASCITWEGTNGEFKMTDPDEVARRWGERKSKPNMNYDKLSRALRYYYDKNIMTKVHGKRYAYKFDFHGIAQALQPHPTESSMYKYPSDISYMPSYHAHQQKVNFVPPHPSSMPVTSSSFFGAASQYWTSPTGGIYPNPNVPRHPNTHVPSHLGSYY
The gist of the method: (§1)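 After expression in yeast as GST fusions, human transcription factors were bound to glutathione beads, DNA-barcoded and mixed with a tag-only sample. The pools were incubated with 200 nmole of a 16-mer random double-stranded DNA library in Tris/NaCl/DTT/glycerol buffer (30 min, room temperature), washed and crosslinked with 0.1% formaldehyde. Proximity ligation with BsaI/T4 ligase ran for 1 h at 37 °C, before PCR amplification and sequencing on an Illumina NextSeq500. Binding signal is a hexamer's read frequency for a factor divided by its frequency for the tag-only sample.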

A further experiment addresses T2, ELK1 (Homo sapiens, UniProt P19419 1-428).
T2 sequence: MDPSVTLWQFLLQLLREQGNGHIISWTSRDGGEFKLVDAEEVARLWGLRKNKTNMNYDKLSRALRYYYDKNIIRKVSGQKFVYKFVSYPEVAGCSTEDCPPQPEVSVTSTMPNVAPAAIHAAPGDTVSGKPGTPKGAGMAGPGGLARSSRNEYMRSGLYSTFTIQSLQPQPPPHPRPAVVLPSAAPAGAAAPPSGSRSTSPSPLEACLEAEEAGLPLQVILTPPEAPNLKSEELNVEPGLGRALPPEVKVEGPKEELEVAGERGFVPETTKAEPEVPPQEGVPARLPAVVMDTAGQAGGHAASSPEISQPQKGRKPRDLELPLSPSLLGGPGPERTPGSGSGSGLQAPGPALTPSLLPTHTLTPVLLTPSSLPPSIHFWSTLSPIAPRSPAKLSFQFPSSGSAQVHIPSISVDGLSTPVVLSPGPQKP
The procedure, abridged: as §1

The target in the next experiment is T3, GABPA (Homo sapiens, UniProt Q06546 1-454).
T3 sequence: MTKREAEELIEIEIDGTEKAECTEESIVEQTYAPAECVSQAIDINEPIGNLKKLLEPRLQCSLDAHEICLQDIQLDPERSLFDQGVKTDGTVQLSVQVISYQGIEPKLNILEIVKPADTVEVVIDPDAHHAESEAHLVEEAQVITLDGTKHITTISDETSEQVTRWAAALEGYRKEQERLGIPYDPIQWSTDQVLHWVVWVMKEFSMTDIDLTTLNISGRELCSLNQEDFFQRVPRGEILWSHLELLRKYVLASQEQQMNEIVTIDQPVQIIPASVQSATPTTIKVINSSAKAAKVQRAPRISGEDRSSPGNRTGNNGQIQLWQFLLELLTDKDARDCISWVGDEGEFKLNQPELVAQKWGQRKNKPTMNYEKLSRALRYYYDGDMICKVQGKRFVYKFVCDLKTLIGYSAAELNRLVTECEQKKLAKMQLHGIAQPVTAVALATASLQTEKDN
The procedure, abridged: as §1

The next experiment has as its target T4, ERG (Homo sapiens, UniProt P11308 1-479).
T4 sequence: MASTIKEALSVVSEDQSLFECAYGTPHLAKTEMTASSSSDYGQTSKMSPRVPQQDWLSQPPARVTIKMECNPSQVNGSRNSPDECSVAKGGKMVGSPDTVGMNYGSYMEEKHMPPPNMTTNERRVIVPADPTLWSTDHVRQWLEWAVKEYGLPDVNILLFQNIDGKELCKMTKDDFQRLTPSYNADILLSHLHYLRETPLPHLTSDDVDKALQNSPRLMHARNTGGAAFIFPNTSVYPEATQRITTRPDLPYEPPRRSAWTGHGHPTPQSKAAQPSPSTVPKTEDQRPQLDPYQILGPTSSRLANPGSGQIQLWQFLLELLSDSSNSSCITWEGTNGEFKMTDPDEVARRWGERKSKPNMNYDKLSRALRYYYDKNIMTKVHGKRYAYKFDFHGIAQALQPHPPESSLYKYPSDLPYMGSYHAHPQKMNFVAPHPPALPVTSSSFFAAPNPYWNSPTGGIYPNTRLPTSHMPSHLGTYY
The procedure, abridged:
as §1

The target of the next experiment is ELF1 (Homo sapiens, UniProt P32519 1-619). The procedure, abridged: as §1
ELF1, sequence (P32519 whole entry): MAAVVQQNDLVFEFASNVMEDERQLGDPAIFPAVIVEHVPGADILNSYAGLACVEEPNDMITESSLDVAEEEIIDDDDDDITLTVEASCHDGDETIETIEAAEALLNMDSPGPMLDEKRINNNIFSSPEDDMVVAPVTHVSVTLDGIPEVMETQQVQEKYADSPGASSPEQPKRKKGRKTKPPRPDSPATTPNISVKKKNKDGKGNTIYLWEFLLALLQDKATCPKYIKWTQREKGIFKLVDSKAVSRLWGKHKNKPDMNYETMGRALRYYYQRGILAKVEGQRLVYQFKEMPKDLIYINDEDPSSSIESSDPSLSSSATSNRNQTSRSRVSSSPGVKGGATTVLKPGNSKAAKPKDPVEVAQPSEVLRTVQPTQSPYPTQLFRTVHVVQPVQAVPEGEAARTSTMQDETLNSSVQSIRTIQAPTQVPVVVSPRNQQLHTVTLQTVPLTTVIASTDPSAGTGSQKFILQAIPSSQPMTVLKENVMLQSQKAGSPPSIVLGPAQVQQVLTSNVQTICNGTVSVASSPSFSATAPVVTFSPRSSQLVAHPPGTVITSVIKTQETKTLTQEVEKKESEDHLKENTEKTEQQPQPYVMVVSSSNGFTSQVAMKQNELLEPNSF
In a further experiment the target is T5, EHF (Homo sapiens, UniProt Q9NZC4 1-300).
T5 sequence: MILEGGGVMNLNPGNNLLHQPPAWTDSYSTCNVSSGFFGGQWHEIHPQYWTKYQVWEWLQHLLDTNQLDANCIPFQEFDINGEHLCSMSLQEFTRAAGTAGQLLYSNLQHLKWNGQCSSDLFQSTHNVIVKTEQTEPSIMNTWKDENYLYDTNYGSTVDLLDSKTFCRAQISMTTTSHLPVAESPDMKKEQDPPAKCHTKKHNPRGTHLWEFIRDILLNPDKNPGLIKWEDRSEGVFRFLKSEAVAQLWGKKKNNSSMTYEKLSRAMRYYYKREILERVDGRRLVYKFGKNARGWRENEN
The gist of the method: as §1

Another experiment addresses SPI1 (Homo sapiens, UniProt P17947 1-270). The gist of the method: as §1
The target of a further experiment is SPIB (Homo sapiens, UniProt Q01892 1-262). The procedure, abridged: as §1
SPIB, sequence (Q01892 whole entry): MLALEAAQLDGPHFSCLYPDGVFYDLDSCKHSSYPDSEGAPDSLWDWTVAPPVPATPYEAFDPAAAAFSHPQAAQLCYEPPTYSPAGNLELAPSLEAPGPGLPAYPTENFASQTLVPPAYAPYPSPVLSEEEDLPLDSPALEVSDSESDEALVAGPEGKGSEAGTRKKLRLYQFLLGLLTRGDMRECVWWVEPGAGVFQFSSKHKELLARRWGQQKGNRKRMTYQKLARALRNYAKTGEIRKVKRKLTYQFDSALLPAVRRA
The target of another experiment is T6, ELK3 (Homo sapiens, UniProt P41970 1-407).
T6 sequence: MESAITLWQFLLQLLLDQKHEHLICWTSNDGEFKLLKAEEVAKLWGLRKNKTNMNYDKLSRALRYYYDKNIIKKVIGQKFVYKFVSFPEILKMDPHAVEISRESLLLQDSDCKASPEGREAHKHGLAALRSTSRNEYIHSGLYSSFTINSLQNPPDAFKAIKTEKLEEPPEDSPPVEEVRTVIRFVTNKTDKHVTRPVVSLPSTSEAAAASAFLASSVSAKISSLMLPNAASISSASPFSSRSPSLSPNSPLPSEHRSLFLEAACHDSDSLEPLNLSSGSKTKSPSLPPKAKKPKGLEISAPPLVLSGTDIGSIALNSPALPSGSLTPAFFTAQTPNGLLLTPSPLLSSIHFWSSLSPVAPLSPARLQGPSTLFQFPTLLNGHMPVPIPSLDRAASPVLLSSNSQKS
The procedure, abridged:
as §1

For the sequence TGAATT, the binding signal in the experiment with FLI1 is 1.15 fold enrichment (6-mer frequency, TF over GST control); with ELK1, 1.09 fold enrichment (6-mer frequency, TF over GST control); with GABPA it was 1.19 fold enrichment (6-mer frequency, TF over GST control); with ERG, 1.17 fold enrichment (6-mer frequency, TF over GST control); with ELF1 it was 1.1 fold enrichment (6-mer frequency, TF over GST control); with EHF, 1.17 fold enrichment (6-mer frequency, TF over GST control). The binding signal with SPI1 was 1.22 fold enrichment (6-mer frequency, TF over GST control); in the experiment with SPIB, 1.19 fold enrichment (6-mer frequency, TF over GST control); in the experiment with ELK3 it was 1.06 fold enrichment (6-mer frequency, TF over GST control).
For GGTCTT, the binding signal with FLI1 was 1.14 fold enrichment (6-mer frequency, TF over GST control); in the experiment with ELK1, 1.11 fold enrichment (6-mer frequency, TF over GST control); with GABPA it was 1.14 fold enrichment (6-mer frequency, TF over GST control); in the experiment with ERG it was 1.09 fold enrichment (6-mer frequency, TF over GST control); with ELF1 it was 1.19 fold enrichment (6-mer frequency, TF over GST control); with EHF, 1.1 fold enrichment (6-mer frequency, TF over GST control). In addition, the binding signal with SPI1 is 1.18 fold enrichment (6-mer frequency, TF over GST control); with SPIB, 1.23 fold enrichment (6-mer frequency, TF over GST control); with ELK3, 1.15 fold enrichment (6-mer frequency, TF over GST control).
Turning to GTTTTT, the binding signal with FLI1 was 1.31 fold enrichment (6-mer frequency, TF over GST control); with ELK1 it was 1.19 fold enrichment (6-mer frequency, TF over GST control); in the experiment with GABPA, 1.4 fold enrichment (6-mer frequency, TF over GST control); with ERG, 1.17 fold enrichment (6-mer frequency, TF over GST control); in the experiment with ELF1, 1.34 fold enrichment (6-mer frequency, TF over GST control); with EHF, 1.38 fold enrichment (6-mer frequency, TF over GST control). Besides, the binding signal with SPI1 is 1.42 fold enrichment (6-mer frequency, TF over GST control); with SPIB it was 1.36 fold enrichment (6-mer frequency, TF over GST control); with ELK3, 1.51 fold enrichment (6-mer frequency, TF over GST control).
Turning to ATTCTC, the binding signal with FLI1 is 1.35 fold enrichment (6-mer frequency, TF over GST control); with ELK1, 1.27 fold enrichment (6-mer frequency, TF over GST control); with GABPA, 1.32 fold enrichment (6-mer frequency, TF over GST control); with ERG, 1.25 fold enrichment (6-mer frequency, TF over GST control); with ELF1, 1.24 fold enrichment (6-mer frequency, TF over GST control); with EHF, 1.27 fold enrichment (6-mer frequency, TF over GST control). In addition, the binding signal is 1.27 fold enrichment (6-mer frequency, TF over GST control) with SPI1; 1.32 fold enrichment (6-mer frequency, TF over GST control) with SPIB; 1.42 fold enrichment (6-mer frequency, TF over GST control) in the experiment with ELK3.
In the case of CGAACC, the binding signal is 1.1 fold enrichment (6-mer frequency, TF over GST control) in the experiment with FLI1; 1.29 fold enrichment (6-mer frequency, TF over GST control) with ELK1; 1.22 fold enrichment (6-mer frequency, TF over GST control) in the experiment with GABPA; 1.15 fold enrichment (6-mer frequency, TF over GST control) with ERG; 1.23 fold enrichment (6-mer frequency, TF over GST control) with ELF1; 1.19 fold enrichment (6-mer frequency, TF over GST control) with EHF. Moreover, the binding signal with SPI1 is 1.17 fold enrichment (6-mer frequency, TF over GST control); in the experiment with SPIB, 1.13 fold enrichment (6-mer frequency, TF over GST control); in the experiment with ELK3, 1.21 fold enrichment (6-mer frequency, TF over GST control).
For AACTAC, the binding signal with FLI1 is 1.42 fold enrichment (6-mer frequency, TF over GST control); in the experiment with ELK1, 1.42 fold enrichment (6-mer frequency, TF over GST control); with GABPA, 1.49 fold enrichment (6-mer frequency, TF over GST control); with ERG, 1.5 fold enrichment (6-mer frequency, TF over GST control); in the experiment with ELF1, 1.45 fold enrichment (6-mer frequency, TF over GST control); in the experiment with EHF it was 1.43 fold enrichment (6-mer frequency, TF over GST control). In addition, the binding signal in the experiment with SPI1 was 1.47 fold enrichment (6-mer frequency, TF over GST control); with SPIB, 1.47 fold enrichment (6-mer frequency, TF over GST control); in the experiment with ELK3 it was 1.48 fold enrichment (6-mer frequency, TF over GST control).
In the case of ATTTTA, the binding signal with FLI1 is 1.32 fold enrichment (6-mer frequency, TF over GST control); in the experiment with ELK1 it was 1.16 fold enrichment (6-mer frequency, TF over GST control); with GABPA, 1.3 fold enrichment (6-mer frequency, TF over GST control); with ERG it was 1.29 fold enrichment (6-mer frequency, TF over GST control); in the experiment with ELF1, 1.29 fold enrichment (6-mer frequency, TF over GST control); with EHF, 1.32 fold enrichment (6-mer frequency, TF over GST control). The binding signal was 1.34 fold enrichment (6-mer frequency, TF over GST control) with SPI1; 1.35 fold enrichment (6-mer frequency, TF over GST control) in the experiment with SPIB; 1.31 fold enrichment (6-mer frequency, TF over GST control) with ELK3.
On to CTCCGA, for which the binding signal with FLI1 is 1.35 fold enrichment (6-mer frequency, TF over GST control); with ELK1 it was 1.42 fold enrichment (6-mer frequency, TF over GST control); with GABPA it was 1.45 fold enrichment (6-mer frequency, TF over GST control); with ERG it was 1.34 fold enrichment (6-mer frequency, TF over GST control); with ELF1, 1.37 fold enrichment (6-mer frequency, TF over GST control); with EHF, 1.39 fold enrichment (6-mer frequency, TF over GST control). Besides, the binding signal was 1.44 fold enrichment (6-mer frequency, TF over GST control) with SPI1; 1.52 fold enrichment (6-mer frequency, TF over GST control) in the experiment with SPIB; 1.33 fold enrichment (6-mer frequency, TF over GST control) with ELK3.
